Results filed as inconclusive are left out. Active and inactive are the calls of the source. The call rests on the fitted dose curve; in most records, active means well fitted inhibition curve with a large enough effect; inconclusive means small, poorly fitted or top-dose-only effect; inactive means flat fitted curve, though single readings scatter.
Assay: CHOP2 Reporter Counterscreen Assay for Inhibitors of Ubiquitin-specific Protease USP2a;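 further: activated enterokinase alone at 50 pM in a cell-free format rather than USP2a or CHOP2; nearly all actives have a fitted effect of over 55% in size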
Details: purified enterokinase, fluorogenic substrate, 485/531 nm; series mostly up to 38.3 µM; activity change, negative = inhibition: at the top concentration
In short: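 Cell-free counterscreen with pre-activated enterokinase alone (50 pM final) in 20mM Tris-HCl pH 8.0, 2mM CaCl2, 2mM beta-mercaptoethanol, 0.05% CHAPS; compound preincubation 30 min RT, reporter substrate 25nM final, fluorescence read after 10 min (Ex 485/Em 531).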
For C=CCn1c(O)c(C(CC)=NCCN2CCOCC2)c(=O)[nH]c1=O, the “activity change, negative = inhibition” value was 6.89% (inactive).
For O=C1CC(c2ccc(Cl)cc2)SC(N(c2ccccc2)c2ccccc2)=N1 (stereo not given), the “activity change, negative = inhibition” value was 1.87% (inactive).
In the case of CCCn1c(NC(=O)c2ccc(Br)cc2)nc2ccccc21, the “activity change, negative = inhibition” value is reported as 1.65% (inactive).
For C=CCOc1cccc(C2C(C(=O)c3ccco3)=C(O)C(=O)N2CCN(CC)CC)c1 (stereo not given), the “activity change, negative = inhibition” value was 2.38% (inactive).
With CCN1C(=O)C(NC(C)=O)c2cc(OC)ccc21 (stereo not given) the “activity change, negative = inhibition” value was 1.84% (inactive).
With CCC(=O)Nc1c2c(nn1-c1ccc(F)cc1)CS(=O)C2 (stereo not given) the “activity change, negative = inhibition” value was 3.27% (inactive).
With O=C1/C(=C/C=C/c2ccco2)SC(=S)N1NS(=O)(=O)c1ccccc1 the Potency was 3.55 µM (active).
For Cc1ccc(C(C(=O)NC2CCCC2)N2CCc3ccccc32)cc1 (stereo not given), the “activity change, negative = inhibition” value was 3.43% (inactive).
For O=C(C[n+]1cccc(C(=O)N/N=C/c2ccc(Br)cc2)c1)c1ccccc1, the “activity change, negative = inhibition” value was -1.9% (inactive).
With O=C(c1cccc(F)c1)N1CCN(S(=O)(=O)c2ccccc2)CC1 the “activity change, negative = inhibition” value was 3.3% (inactive).
With O=C(OCC(=O)N1CCCCC1)c1cc2ccccc2cc1O the “activity change, negative = inhibition” value was 0.355% (inactive).
With COc1ccccc1NC(=O)N1CCN(c2ccccn2)CC1 the “activity change, negative = inhibition” value was 0.312% (inactive).
With Cc1ccc(S(=O)(=O)N2[C@@H](c3ccc(C(C)(C)C)cc3)C(C(=O)O)=CC[C@H]2c2ccc(Cl)cc2)cc1 the Potency was 10 µM (active).
In the case of Oc1ccccc1/C=N/Nc1ncc(Br)cn1, the “activity change, negative = inhibition” value is reported as -2.82% (inactive).
For NC(=O)C[C@@H]1N[C@]2(C(=O)Nc3ccccc32)[C@@H]2C(=O)N(c3cc(C(F)(F)F)ccc3Cl)C(=O)[C@H]12, the “activity change, negative = inhibition” value was 4.19% (inactive).
In the case of O=c1oc2ccccc2n1Cn1c(=O)oc2ccccc21, the “activity change, negative = inhibition” value is reported as -0.0721% (inactive).
For CCOC(=O)c1[nH]c2ccc(OC)cc2c1NC(=O)CCN1CCCC(C)C1 (stereo not given), the “activity change, negative = inhibition” value was -6.26% (inactive).
With COc1cc(C(=O)OC2CCCCC2=O)cc(OC)c1C (stereo not given) the “activity change, negative = inhibition” value was -5.18% (inactive).
With CC1=CC(C)(C)N(C(=O)c2ccccc2)c2ccccc21 the “activity change, negative = inhibition” value was 6.73% (inactive).
With Cc1ccc(/C=C/S(=O)(=O)N2CCC(C(=O)O)CC2)cc1 the “activity change, negative = inhibition” value was 0.0087% (inactive).
In the case of CCOc1ccccc1N(CC(=O)NC(C)(C)C)C(=O)c1ccc(CN2CCOCC2)o1, the “activity change, negative = inhibition” value is reported as -0.122% (inactive).
With Cc1ccc(C(=O)c2coc3c2C(=O)C(=O)c2ccccc2-3)cc1 the “activity change, negative = inhibition” value was 0.551% (inactive).
For Cc1c(NC(=O)c2ccc(COc3ccc4ccccc4c3)o2)c(=O)n(-c2ccccc2)n1C, the “activity change, negative = inhibition” value was -9.92% (inactive).
For O=C(CSc1nc(O)cc(=O)n1-c1ccccc1)NC1CCCCC1, the “activity change, negative = inhibition” value was -0.765% (inactive).
For O=C(COC(=O)c1ccc(NS(=O)(=O)c2cccs2)cc1)Nc1nc2c(F)c(F)c(F)cc2s1, the Potency was 10 µM (active).
In the case of O=C(N/N=C/c1ccc(-c2ccc(S(=O)(=O)Nc3ncccn3)cc2)o1)c1cc2ccccc2cc1O, the Potency is reported as 3.98 µM (active).
With O=C(Nc1ccc(S(=O)(=O)Nc2ncccn2)cc1)c1ccc(S(=O)(=O)N2CCCC2)cc1 the “activity change, negative = inhibition” value was -3.71% (inactive).
In the case of c1coc(CNC2CCCCCCC2)c1, the “activity change, negative = inhibition” value is reported as -5.83% (inactive).
With CC(C)(C)C1CCc2nc(NC(=O)Cc3cn4ccsc4n3)sc2C1 (stereo not given) the “activity change, negative = inhibition” value was -4.53% (inactive).
In the case of CCOc1ccccc1C(=O)NC1CC2CCCC(C1)N2C1CC1 (stereo not given), the “activity change, negative = inhibition” value is reported as 0.436% (inactive).
With O=C(OCc1ccccc1)C1CCCN1C(=O)c1cccs1 (stereo not given) the “activity change, negative = inhibition” value was 8.05% (inactive).
In the case of CCOC(=O)c1c(NC(C)=O)sc2c1CCCNC2=O, the “activity change, negative = inhibition” value is reported as 0.0158% (inactive).
For Cc1cc(N2CCOCC2)nc(SCC(=O)c2ccc(Cl)cc2)n1, the “activity change, negative = inhibition” value was 4.72% (inactive).
For Cc1ccc(Nc2nc(N)nc(CN3CCN(C(=O)c4ccco4)CC3)n2)cc1Cl, the “activity change, negative = inhibition” value was -5.49% (inactive).
With O=C(Cc1cccs1)Nc1ccc(S(=O)(=O)N2CCCCC2)cc1 the Potency was 7.94 µM (active).
With O=C(Nc1ccc(C2=NCCN2)cc1)c1ccc(C(=O)Nc2ccc(C3=NCCN3)cc2)c([N+](=O)[O-])c1 the Potency was 7.94 µM (active).
For CC1(C)CC(=O)C2=C(C1)N(Cc1ccco1)C(=O)NC2(C(F)(F)F)C(F)(F)F, the “activity change, negative = inhibition” value was 1.05% (inactive).
For CCC(CO)Nc1nc(CN2CCCCC2)nc2scc(-c3ccccc3)c12 (stereo not given), the “activity change, negative = inhibition” value was 0.692% (inactive).
In the case of CCNC1=C(Cl)C(=O)c2ccccc2C1=O, the “activity change, negative = inhibition” value is reported as 8.75% (inactive).
In the case of COc1cccc(C(=O)NCc2ccc3[nH]c(C)cc3c2)c1, the “activity change, negative = inhibition” value is reported as 3.71% (inactive).
On the % scale 0 is the no-effect control and ±100 the full control effect; potency means the concentration at half of the fitted maximal effect.
